The values below are quoted from earlier work in PubChem BioAssay AID977611.

In all, about 3,900 compounds went through this assay and about 3,900 (100%) were called active. Cut-off not given; nearly all actives show Kd up to about 4200 µM. So high a share suggests a set chosen from earlier hits. The list shows a part of the results. Where a SMILES comes first, the peptide text is derived from it. Non-standard residues stand in square brackets, D forms with d. Square brackets hold non-standard residues; d marks the D form. Residues, ends and D or L forms follow the SMILES beside them. Peptide text beside a SMILES is read from it. [ ]: non-standard residue; d: D form. Orn(CH(NH2)2) = NC(N)NCCC[C@H](N)C(=O)O; Lys(Me2) = CN(C)CCCC[C@H](N)C(=O)O

This data set can be described thus: PubChem AID 977611. The settings on record: PDB protein-ligand complexes, literature Kd.

Take H-QLINTNGSWHVN-OH: the Kd (protein: Fab fragment derived from neutralizing antibody 3/11, PDB entry 4wht) was 0.0079 µM (active).
With H-QLINTNGSWHIN-OH, the Kd runs as follows: (protein: MRCT10.v362 Fab light chain & MRCT10.v362 Fab heavy chain, PDB entry 4hs6) 0.03 µM (active); (protein: antibody hu5B3.v2 Fab heavy chain & antibody hu5B3.v2 Fab light chain, PDB entry 4hs8) 0.012 µM (active).
Turning to H-GKISKHWTGI-OH, the Kd (protein: Importin ?-2 Subunit, PDB entry 1y2a) was 0.0458 µM (active).
On to H-QLINTNGSWHV-OH, for which the Kd (protein: Fab fragment derived from neutralizing antibody 3/11, PDB entry 4why) is 0.0079 µM (active).
On to `CC[C@H](C)[C@H](N)C(=O)N[C@@H](CS)C(=O)N[C@H](C(=O)N[C@@H](Cc1c[nH]c2ccccc12)C(=O)N[C@@H](CCC(N)=O)C(=O)N[C@@H](CC(=O)O)C(=O)N[C@@H](Cc1c[nH]c2ccccc12)C(=O)NCC(=O)N[C@@H](C)C(=O)N[C@@H](Cc1cnc[nH]1)C(=O)N[C@@H](CCCNC(N)N)C(=O)N[C@@H](CS)C(=O)N[C@H](C(=O)O)[C@@H](C)O)C(C)C`, for which, under “protein: Component C3c, PDB entry 2qki”, the equilibrium dissociation constant (Kd) is 0.39 µM (active).
Regarding `O=C(O)c1ccc2nc(-c3cc(Cl)cc(Cl)c3)oc2c1`, where the note is “protein: Transthyretin (V122I mutation), PDB entry 4his”, the Kd is 0.0081 µM (active).
In the case of `CC(=O)[C@]1(O)CC2=C(C(=O)C3=C(C(=O)c4ccccc4C3=O)C2O)[C@@H](O[C@H]2C[C@H](N)[C@H](O)[C@H](C)O2)C1` (some centres not stated), the Kd (protein: Chitinase A, PDB entry 3arq) is 0.4 µM (active).
As to `CCC/C=C/CCO[C@H]1O[C@H](CO)[C@@H](O)[C@H](O)[C@@H]1O`, the Kd (protein: Protein FimH, PDB entry 4lov) was 0.0171 µM (active).
As to `C[C@H](CCCCN(C)C)NC(=O)[C@@H](N)CCCNC(N)N`, under “protein: Tumor suppressor p53-binding protein 1, PDB entry 2ig0”, the Kd is 19.7 µM (active).
Take `CC(=O)NCCCC[C@H](N)C(=O)O`: under “protein: Chromatin structure-remodeling complex protein Rsc4(36340), PDB entry 2r0y”, the Kd was 1000 µM (active).
In the case of `N[C@@H](CCS)C(=O)O`, the Kd (protein: Betaine-Homocysteine S-Methyltransferase from Homo sapiens, PDB entry 4m3p) is 4 µM (active).
With `CN(C)CCCC[C@H](N)C(=O)O`, the Kd (protein: Tumor suppressor p53-binding protein 1 tandem tudor domain, PDB entry 3lgl) is 0.9 µM (active).
For `CC(C)C[C@H](NC(=O)[C@H](CC(C)C)NC(=O)[C@H](CC(N)=O)NC(=O)[C@H](Cc1c[nH]c2ccccc12)NC(=O)[C@H](Cc1ccc(O)cc1)NC(=O)[C@H](CCC(=O)O)NC(=O)[C@H](C)NC(=O)[C@H](Cc1ccccc1)NC(=O)[C@H](CO)NC(=O)[C@@H](N)[C@@H](C)O)C(=O)N[C@H](C=O)CO` (H-TSFAEYWNLLS-aldehyde), for the setting “protein: E3 ubiquitin-protein ligase Mdm2, PDB entry 3eqs”, the equilibrium dissociation constant (Kd) is 0.0033 µM (active).
Turning to `CC(C)C[C@H](NC(=O)[C@H](C)NC(=O)[C@H](Cc1c[nH]c2ccccc12)NC(=O)[C@H](Cc1ccc(O)cc1)NC(=O)[C@H](CCC(=O)O)NC(=O)[C@H](C)NC(=O)[C@H](Cc1ccccc1)NC(=O)[C@H](CO)NC(=O)[C@@H](N)[C@@H](C)O)C(=O)N[C@@H](CC(C)C)C(=O)N[C@@H](CO)C(=O)O`, the Kd (protein: human MDM2, PDB entry 3lnz) was 0.00049 µM (active).
On to `CC(C)[C@H](N)C(=O)N[C@@H](Cc1ccc(O)cc1)C(=O)N[C@@H](Cc1c[nH]c2ccccc12)C(=O)N[C@@H](Cc1ccccc1)C(=O)O` (H-VYWF-OH), for which the equilibrium dissociation constant (Kd) (protein: Protease degS, PDB entry 2r3y) is 3.2 µM (active).
For `C[C@H](N)C(=O)N[C@@H](CCCNC(N)N)C(=O)N[C@H](C(=O)N[C@@H](C)C(=O)O)[C@@H](C)O` (H-A[Orn(CH(NH2)2)]TA-OH), where the note is “protein: WD-repeat protein 5(WDR523), PDB entry 2h9p”, the Kd was 192 µM (active).
Regarding `C[C@H](NC(=O)CNC(=O)[C@@H](N)CS)C(=O)N[C@@H](CCCNC(N)N)C(=O)O` (H-CGA[Orn(CH(NH2)2)]-OH), the Kd (protein: ?-chain of Hepatocyte growth factor-like protein, PDB entry 2asu) was 0.001 µM (active).
Take `C[C@H](N)C(=O)N[C@@H](CCCNC(N)N)C(=O)N[C@H](C(=O)O)[C@@H](C)O`: the Kd (protein: ING4, PDB entry 2vnf) is 3 µM (active).
As for `C[C@H](N)C(=O)N[C@@H](CCCNC(N)N)C(=O)N[C@H](C(=O)N[C@@H](CCCCN)C(=O)N[C@@H](C)C(=O)O)[C@@H](C)O` (H-A[Orn(CH(NH2)2)]TKA-OH), the dissociation constant (Kd) (protein: Baculoviral IAP repeat-containing protein 5, human Survivin, PDB entry 3uef) was 21 µM (active).
With `C[C@@H](O)[C@H](NC(=O)CNC(=O)[C@@H](N)CCCNC(N)N)C(=O)O`, the Kd (protein: Proto-oncogene tyrosine-protein kinase Src, PDB entry 4hxj) is 74.3 µM (active).
Take `OC[C@H]1CN[C@@H](O)[C@@H](O)[C@@H]1O`: the Kd (protein: MANNOSYL-OLIGOSACCHARIDE 1,2-ALPHA-MANNOSIDASE, PDB entry 4ayr) was 0.099 µM (active).
Take `C[C@H]1NC(=NCCC[C@H](N)C(=O)O)N[C@H]1O`: for the setting “protein: Advanced glycosylation end product-specific receptor V domain, PDB entry 2mov”, the Kd was 0.04 µM (active).
For H-AGGPTIEEVD-OH, the Kd (protein: Protein UNC-45, PDB entry 4i2w) is 121 µM (active).
As to `C[C@H](N)C(=O)N1CCC[C@H]1C(=O)N1CCC[C@H]1C(=O)NCC(=O)N[C@H](C(=O)N[C@@H](C)C(=O)N[C@@H](CCCNC(N)N)C(=O)N[C@@H](CCCNC(N)N)C(=O)N[C@@H](CCCCN)C(=O)N[C@@H](CCCNC(N)N)C(=O)N[C@@H](CCCCN)C(=O)N[C@@H](C)C(=O)N[C@@H](CC(=O)O)C(=O)N[C@@H](CO)C(=O)O)[C@@H](C)O` (H-APPGTA[Orn(CH(NH2)2)][Orn(CH(NH2)2)]K[Orn(CH(NH2)2)]KADS-OH), the Kd (protein: Signal recognition particle 43 kDa protein, chloroplast, PDB entry 2hug) was 1.06 µM (active).
For the compound `C[C@H](N)C(=O)N[C@@H](C)C(=O)N[C@@H](CCCCN(C)C)C(=O)N[C@@H](CO)C(=O)N[C@H](C(=O)NCC(=O)NCC(=O)O)[C@@H](C)O` (H-AA[Lys(Me2)]STGG-OH), the Kd (protein: Euchromatic histone-lysine N-methyltransferase 1(Glp), PDB entry 3b95) is 7 µM (active).
For `C[C@H](NC(=O)[C@H](CCCCN)NC(=O)[C@H](CCCCN)NC(=O)[C@H](CCCCN)NC(=O)[C@@H](NC(=O)[C@H](CO)NC(=O)CNC(=O)[C@H](CCCCN)NC(=O)[C@@H]1CCCN1C(=O)[C@H](CCC(=O)O)NC(=O)[C@@H]1CCCN1C(=O)[C@H](CCC(=O)O)NC(=O)[C@H](CCCCN)NC(=O)[C@H](CCCNC(N)N)NC(=O)[C@H](CCCCN)NC(=O)[C@H](C)NC(=O)[C@@H](N)CO)[C@@H](C)O)C(=O)N[C@@H](CCCCN)C(=O)N[C@H](C(=O)O)[C@@H](C)O` (H-SAK[Orn(CH(NH2)2)]KEPEPKGSTKKKAKT-OH), where the note is “protein: Importin subunit alpha-2, PDB entry 3uvu”, the Kd was 0.042 µM (active).
